According to PubChem BioAssay (NCATS):
Inconclusive results are not listed. Calls of active or inactive are those of the source. The call rests on the fitted dose curve; in most records, active means well fitted cell-killing curve with a large enough effect; inconclusive means small, poorly fitted or top-dose-only effect; inactive means flat fitted curve, though single readings scatter. Where a SMILES comes first, the peptide text is derived from it. Bridges are numbered along the chain shown (N, C = ends). [ ]: non-standard residue; d: D form. hArg = N=C(N)NCCCC[C@H](N)C(=O)O; Mpa = O=C(O)CCS

Assay: qHTS of pediatric cancer cell lines to identify multiple opportunities for drug repurposing: Primary screen for BT-12 cells (AID 1347101); further: nearly all actives have a fitted effect of over 25% in size
Settings: BT-12 viability, CellTiter-Glo luminescence, 48 h; series mostly up to 57.3 µM
From the text: Drug repurposing or repositioning has been offered as a strategy for drug development in oncology programs. This approach has special potential for childhood cancers and other rare or orphan diseases, where the expected return on new drug development has been a disincentive to pharmaceuticals.
In this project we exploit the poly-pharmacology of drugs to discover new indications via phenotypic screening of a panel of 19 well-characterized cell lines derived from solid tumors seen in children and adolescents. The goal is to identify approved drugs with previously unrecognized anticancer properties that has the potential to reveal new mechanisms and biological processes involved in carcinogenesis or drug resistance. We employed a titration-based paradigm (quantitative high-throughput screening or qHTS), where all compounds were tested at multiple concentrations for their effect on cell viability. Concentration-response curves (CRCs) were derived directly from the primary screen, and both potency and efficacy values were used to identify compounds with robust bioactivity profiles. We screened the NIH Chemical Genomics Center (NCGC) Pharmaceutical Collection (NPC) and Mechanism Interrogation Plate (MIPE) small molecule collections of approved and investigational compounds against these cell lines; and measured metabolically active cells after 48 hours of compound treatment as a proxy for cell viability.
Assay Submitter: Nathalia J. Martinez, National Center for Advancing Translational Sciences, National Institutes of Health, Rockville, MD, USA; email: natalia.martinez@nih.gov
[1] Shen, M et al. Quantitative high-throughput phenotypic screening of pediatric cancer cell lines identifies multiple opportunities for drug repurposing. Oncotarget 2017 Dec 19;9(4):4758-4772. PMID 29435139.
The cells were obtained from University of North Carolina (UNC), Pediatric Preclinical Testing Program (PPT), and Coriell Institute (CI).
qHTS cell viability assay:
Cells were assayed in growth media at a density of 500-1,000 cells/well. Five microliters of cells were dispensed into 1,536-well, white, solid-bottom, TC-treated plates (Greiner Bio One) using a multidrop dispenser and incubated at 37 degrees C, 5% CO2, under a humidified atmosphere for 5 hours. Twenty-three nanoliters of compounds and controls (neutral control DMSO or positive control bortezomib at final concentration of 2.3 µM) were subsequently transferred by Kalypsys pintool. For primary screens, the MIPE collection was tested at 11-point dilutions (final concentrations range from 0.78 nM to 46 µM) and the NPC collection at 8-point dilutions (final concentrations range from 0.59 nM to 46 µM). Compounds tested in follow-up screens were assayed at 11-point dilutions. Cells were incubated for 48 hours, followed by addition of 3 µL of CellTiter-Glo (Promega). After a 15 min incubation at room temperature, samples were analyzed for luminescence intensity using a ViewLux High-throughput CCD imager equipped with clear filters.
For `CCOc1cc(NC(C)=O)ccc1C(=O)OC`, the outcome was “inactive”. For `CN(C(=O)c1c(O)c2ccccc2n(C)c1=O)c1ccccc1`, the outcome was “inactive”. In the case of `CCOC(N)=O`, the outcome is reported as “inactive”. For `Cc1cccc(Nc2ccccc2C(=O)O)c1C`, the outcome was “inactive”. With `CCS(=O)(=O)CCn1c([N+](=O)[O-])cnc1C` the outcome was “inactive”. In the case of `Cc1c(C(=O)NCCO)[n+](=O)c2ccccc2n1[O-]`, the outcome is reported as “inactive”. For `Cc1ccc(C(C)C)c(O)c1`, the outcome was “inactive”. For `CCN[C@H]1CN(CCCOC)S(=O)(=O)c2sc(S(N)(=O)=O)cc21`, the outcome was “inactive”. For `CC(=O)N1C[C@H](O)C[C@H]1C(=O)O`, the outcome was “inactive”. For `Cc1ccsc1/C=C/C1=NCCCN1C`, the outcome was “inactive”. For `COc1ccccc1Oc1c(NS(=O)(=O)c2ccc(C(C)(C)C)cc2)nc(-c2ncccn2)nc1OCCO`, the outcome was “inactive”. With `C[C@@H](c1ncncc1F)C(O)(Cn1cncn1)c1ccc(F)cc1F` (stereo not given in full) the outcome was “inactive”. In the case of `Cc1ncc(CO)c(CN)c1O`, the outcome is reported as “inactive”. With `CC(CN(C)C)C(C)(O)Cc1ccc(Cl)cc1` (stereo not given) the outcome was “inactive”. In the case of `CC(=O)Oc1cccc(O)c1`, the outcome is reported as “inactive”. In the case of `CCN(CC)CCc1nc(-c2ccccc2)no1`, the outcome is reported as “inactive”. For `NS(=O)(=O)c1ccc(NC(=O)CCC(=O)O)cc1`, the outcome was “inactive”. For `COc1ccc(C(=O)N2CCN(CC(=O)N3CCOCC3)CC2)cc1`, the outcome was “inactive”. With `CC(=O)Nc1ccc(C(=O)O)cc1` the outcome was “inactive”. With `CC(=O)Nc1ccc(OCCOCCOc2ccc(NC(C)=O)cc2)cc1` the outcome was “inactive”. In the case of `COc1ccc(Cc2cnc(N)nc2N)cc1OC`, the outcome is reported as “inactive”. In the case of `CC(=O)SC[C@@H](Cc1ccccc1)C(=O)NCC(=O)OCc1ccccc1`, the outcome is reported as “inactive”. In the case of `O=C(/C=C/c1ccccc1)OCc1ccccc1`, the outcome is reported as “inactive”. In the case of `CCN(CC)CCOC(=O)C(c1ccccc1)c1ccccc1`, the outcome is reported as “inactive”. For `O=S1(=O)OC(c2ccc(O)cc2)(c2ccc(O)cc2)c2ccccc21`, the outcome was “inactive”. For `CCCOC(=O)c1ccc(N)cc1`, the outcome was “inactive”. With `CCOC(=O)c1cccnc1` the outcome was “inactive”. In the case of `OC(CCN1CCCC1)(c1ccccc1)C1CCCCC1` (stereo not given), the outcome is reported as “inactive”. For `CCCC(O)C(CC)CO` (stereo not given), the outcome was “inactive”. In the case of `CC(=O)N(CC(O)CN(C(C)=O)c1c(I)c(C(=O)NCC(O)CO)c(I)c(C(=O)NCC(O)CO)c1I)c1c(I)c(C(=O)NCC(O)CO)c(I)c(C(=O)NCC(O)CO)c1I` (stereo not given), the outcome is reported as “inactive”. With `CC(=O)OCC(=O)[C@@]1(O)CC[C@H]2[C@@H]3CCC4=CC(=O)C=C[C@]4(C)[C@@]3(F)[C@@H](O)C[C@@]21C` the outcome was “inactive”. In the case of `CCN(CC)CC1CCCCN1CC(=O)N1c2ccccc2C(=O)Nc2cccnc21` (stereo not given), the outcome is reported as “inactive”. For `C[n+]1ccccc1/C=N/O`, the outcome was “inactive”. For `CN[C@@H]1[C@H](O)[C@H](NC)[C@H]2O[C@@]3(O)C(=O)C[C@@H](C)O[C@H]3O[C@@H]2[C@H]1O`, the outcome was “inactive”. With `NNc1nnc(NN)c2ccccc12` the outcome was “inactive”. In the case of `NC(=O)[C@@H]1CSSCCC(=O)N[C@@H](CCCCN=C(N)N)C(=O)NCC(=O)N[C@@H](CC(=O)O)C(=O)N[C@@H](Cc2c[nH]c3ccccc23)C(=O)N2CCC[C@H]2C(=O)N1` ([Mpa][hArg]GDWPC-NH2; disulfide 1-7), the outcome is reported as “inactive”. With `CC1(C)S[C@@H]2[C@H](NC(=O)C(C(=O)O)c3ccccc3)C(=O)N2[C@H]1C(=O)O` (stereo not given in full) the outcome was “inactive”. With `NC(=O)N[C@@H](CCC(=O)O)C(=O)O` the outcome was “inactive”. For `CCCCCC(N)=O`, the outcome was “inactive”. For `Cn1cc(C(=O)[C@@H]2CCc3nc[nH]c3C2)c2ccccc21`, the outcome was “inactive”.
